Reference: PubChem BioAssay
“And” between values parts separate entries of the source, which are not always exact repeats. Equal values may be shown once. A structure can be active in one record and inactive in another. The source made the active and inactive calls. Cut-off read from the data, not from the text of the source, unless noted: active = inhibition above about 80%; inactive = the rest.

Assays:
[1] = liver-stage malaria parasite load reduction – cell-based, known kinase inhibitor set, luminescence, hepatoma host viability (AID 624392; call rule not given here;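 note: infected cells incubated roughly two days before readout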); conditions: Plasmodium liver stage in hepatoma cells, luciferase luminescence, concentration not given here; liver cell % of control: measured here: host liver cell viability; parasite % of control: stronger effect = lower value
[2] = galactose survival enhancers in mitochondrial complex I cybrids – cell-based, galactose medium, ATP luminescence, primary screen (AID 1645843;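 active = z-score of at least 1.8 in each of two replicates, scored against plate mean and spread of sample wells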;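 note: positive z means more ATP and so rescue of galactose-driven cybrid death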); conditions: complex I mutant cybrid cells, 72 h, stronger effect = higher value
[3] = target: Mitogen-activated protein kinase 7 (Homo sapiens) (UniProt Q13164); assay: Gal4-ERK5 driven luciferase induction – cell-based, HTS, primary screen (AID 1508626;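 active = luciferase signal above three times the same-plate solvent-only control wells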;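 note: luciferase driven by Gal4-ERK5 fusion binding five Gal4 sites before minimal TATA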); conditions: HeLa Gal4-ERK5 transactivation, 18 h, at 5 µM, stronger effect = higher value
Sequence of Mitogen-activated protein kinase 7 (Homo sapiens) (Q13164 whole entry, looked up, the tested form may be a part): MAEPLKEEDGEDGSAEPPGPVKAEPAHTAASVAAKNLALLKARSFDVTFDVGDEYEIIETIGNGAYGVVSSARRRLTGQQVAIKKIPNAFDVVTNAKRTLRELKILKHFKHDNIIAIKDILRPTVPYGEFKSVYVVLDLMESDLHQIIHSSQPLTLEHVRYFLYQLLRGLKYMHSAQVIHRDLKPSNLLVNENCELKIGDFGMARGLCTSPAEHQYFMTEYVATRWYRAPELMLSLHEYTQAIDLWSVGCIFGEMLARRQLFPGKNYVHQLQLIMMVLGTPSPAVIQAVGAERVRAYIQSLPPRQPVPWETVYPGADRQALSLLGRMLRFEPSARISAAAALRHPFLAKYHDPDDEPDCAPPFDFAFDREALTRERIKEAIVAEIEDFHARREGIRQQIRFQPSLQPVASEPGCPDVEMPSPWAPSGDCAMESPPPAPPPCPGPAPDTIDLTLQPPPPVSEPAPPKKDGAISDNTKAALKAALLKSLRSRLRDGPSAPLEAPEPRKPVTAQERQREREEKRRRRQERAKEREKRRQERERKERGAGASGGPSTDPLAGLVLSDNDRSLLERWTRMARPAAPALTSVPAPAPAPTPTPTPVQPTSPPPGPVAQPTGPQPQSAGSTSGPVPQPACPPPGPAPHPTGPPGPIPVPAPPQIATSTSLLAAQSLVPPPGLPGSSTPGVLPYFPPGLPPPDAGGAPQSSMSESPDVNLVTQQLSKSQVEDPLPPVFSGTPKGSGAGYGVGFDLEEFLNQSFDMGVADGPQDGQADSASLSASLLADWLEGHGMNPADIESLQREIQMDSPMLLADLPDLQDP

[4] = growth inhibition, single agents and combos, LFS_MB_1R, cell-based, cisplatin or BGB combos, synergistic combos for chromothripsis tumors (AID 1671452); conditions: LFS_MB_1R medulloblastoma cells, stronger effect = higher value;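 note: cells exposed for 96 hours before readout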
[5] = growth inhibition, single agents and combos, CRL2098, cell-based, BGB or cisplatin IC20 combos, synergistic combos for chromothripsis tumors (AID 1671454); conditions: CRL2098 osteosarcoma cells, drug combinations, stronger effect = higher value;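 note: cells exposed for 96 h before readout; 0% = vehicle DMSO and 100% = killing by high DMSO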
[6] = growth inhibition, single agents and combos, HD-MB03, cell-based, BGB or cisplatin IC20 combos, synergistic combos for chromothripsis tumors (AID 1671455; in the data active = inhibition above about 83%;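 note: 0% = vehicle DMSO and 100% = high DMSO as cytotoxic control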); conditions: HD-MB03 medulloblastoma cells, stronger effect = higher value
[7] = growth inhibition, single agents and combos, UWB1.289, cell-based, BGB or cisplatin combos, synergistic combos for chromothripsis tumors (AID 1671456); conditions: UWB1.289 ovarian carcinoma cells, stronger effect = higher value;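 note: cells exposed to compound for four days; 0% = vehicle DMSO and 100% = killing by high DMSO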
[8] = growth inhibition, single agents and combos, LFS_MB_2R, cell-based, cisplatin combos, synergistic combos for chromothripsis tumors (AID 1671457); conditions: LFS_MB_2R medulloblastoma cells, stronger effect = higher value;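 note: cells exposed to compound for four days before readout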
[9] = UWB1.289_BRCA1 ovarian cancer growth, cell-based, BGB or cisplatin combinations (AID 1671459); conditions: UWB1.289 BRCA1 ovarian carcinoma, drug combinations, stronger effect = higher value
[10] = drug combination toxicity in non-malignant astrocytes – cell-based, BGB or cisplatin IC20 combos, cytotoxicity control for chromothriptic childhood tumor combination screen (AID 1671460); conditions: Human astrocytes, viability inhibition, drug combinations, at 0.5 µM, stronger effect = higher value;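 note: cells exposed to compounds for 96 hours before viability readout; 0% = vehicle and 100% = killing control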
[11] = CRL1545 cell growth, single agent and combined, cisplatin and BGB IC20 combos (AID 1671464); conditions: CRL1545 osteosarcoma cells, stronger effect = higher value;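 note: cells exposed to compound for 96 hours before readout; 0% = vehicle DMSO and 100% = high DMSO killing control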
[12] = target: NAD(+) hydrolase SARM1 (Homo sapiens) (UniProt Q6SZW1); assay: blocking NAD cleavage by SARM1 SAM-TIR – cell lysate, NAD-Glo luminescence (AID 1508614;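 active = compound whose remaining NAD level is above about 45 nM, limit read from the data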;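 note: higher remaining NAD means stronger inhibition of SARM1 NADase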); conditions: SAM-TIR HEK293T lysate NADase, at 1 µM, stronger effect = higher value
Sequence of NAD(+) hydrolase SARM1 (Homo sapiens) (Q6SZW1 whole entry, looked up): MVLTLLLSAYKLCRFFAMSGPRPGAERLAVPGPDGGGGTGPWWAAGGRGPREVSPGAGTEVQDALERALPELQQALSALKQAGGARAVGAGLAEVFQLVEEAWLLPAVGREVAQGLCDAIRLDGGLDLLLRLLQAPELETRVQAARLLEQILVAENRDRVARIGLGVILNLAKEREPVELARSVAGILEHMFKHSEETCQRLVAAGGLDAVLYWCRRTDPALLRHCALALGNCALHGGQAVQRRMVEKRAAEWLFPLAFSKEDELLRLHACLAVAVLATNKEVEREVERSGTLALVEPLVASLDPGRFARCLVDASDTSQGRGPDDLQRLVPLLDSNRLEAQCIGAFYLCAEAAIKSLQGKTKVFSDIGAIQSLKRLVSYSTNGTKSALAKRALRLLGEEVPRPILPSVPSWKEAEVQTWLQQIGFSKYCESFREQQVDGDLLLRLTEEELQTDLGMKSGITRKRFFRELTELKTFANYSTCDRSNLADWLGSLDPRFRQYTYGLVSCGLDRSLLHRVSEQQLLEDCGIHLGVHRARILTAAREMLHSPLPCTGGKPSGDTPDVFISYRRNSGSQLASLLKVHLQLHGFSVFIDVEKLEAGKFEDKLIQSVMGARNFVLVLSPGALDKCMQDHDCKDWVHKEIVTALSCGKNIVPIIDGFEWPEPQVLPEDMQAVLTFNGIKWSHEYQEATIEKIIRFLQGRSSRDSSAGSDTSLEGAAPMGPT

[13] = compounds altering circadian rhythm period length – cell-based, LOPAC library, luminescence reporter (AID 2774; call rule not given here;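 note: values are relative to mean of DMSO wells on each plate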); conditions: circadian reporter cells, at 7 µM, actives lie on both sides
[14] = compounds altering viability of human ES cells (AID 493140; call rule not given here;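 note: cells exposed to compounds for four days before counting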); conditions: human embryonic stem cell survival screen; stronger effect = higher value
[15] = P. berghei load reduction in hepatocytes – cell-based, HepG2, luciferase luminescence, HepG2 viability, primary screen (AID 624349; in the data active = parasite load remaining mostly below about 12%, no sharp cut-off; inactive = mostly above about 10%;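 note: 100% = mean of DMSO negative control wells on the same plate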); conditions: P. berghei liver stage in HepG2, luciferase luminescence, concentration not given here; parasite load remaining: stronger effect = lower value; viability: measured here: HepG2 viability without parasites
[16] = system: Hepatitis C virus NS3 helicase; assay: blockers of NS3h binding to ssDNA – biochemical, fluorescence polarization, LOPAC1280 library, primary screen (AID 687035; in the data active = inhibition above about 37%); conditions: Purified HCV NS3 helicase, Cy5-dT15 ssDNA binding fluorescence polarization; stronger effect = higher value; concentration not given here
[17] = compounds altering Cy5-DNA-NS3h complex signal – biochemical, LOPAC1280, artefact control for HCV NS3 helicase inhibitor project (AID 687037; call rule not given here); conditions: Cy5-DNA-NS3h complex fluorescence interference counterscreen
[18] = blockers of cellular phospholipid synthesis – cell-based, LOPAC library, screen 4, primary screen (AID 1347384; call rule not given here); conditions: animal cells, phospholipid biosynthesis inhibition screen; at 10 µM
[19] = measured here: combination with BGB IC40, at 0.05 µM
[20] = measured here: combination with cisplatin, at 0.5 µM
[21] = measured here: combination with cisplatin, at 5 µM
[22] = measured here: combination with BGB at IC20, at 0.5 µM
[23] = measured here: combination with cisplatin at IC20, at 0.5 µM
[24] = measured here: combo with BGB at IC20, at 0.5 µM
[25] = measured here: combo with cisplatin at IC20, at 0.5 µM
[26] = measured here: inhibition with BGB combination, at 0.05 µM
[27] = measured here: inhibition with cisplatin combination, at 0.05 µM
[28] = BGB combination, concentration series, at 5 µM
[29] = cisplatin combination, concentration series, at 5 µM
[30] = measured here: combo with BGB IC20
[31] = measured here: combo with cisplatin IC20
[32] = measured here: with BGB IC20 combination, at 0.5 µM
[33] = measured here: with cisplatin IC20 combination, at 0.5 µM

Question: Which results are given for CN(C)CC(C)(C)CNc1nn2c(-c3ccccc3)nnc2cc1C1CCC1?
Answer: liver cell % of control [1]: 58.5% and 89.5% and 101%; parasite % of control [1]: 54.4% (inactive) and 60.7% (inactive) and 52.9% (inactive)

Question: With O=C(O)CCCc1c[nH]c2ccccc12 as the compound, how does the z-score [2] read?
Answer: The z-score was 1.11 (inactive).

Question: For C[C@H]1[C@H](C)CC[C@]2(C(=O)O)CC[C@]3(C)C(=CC[C@@H]4[C@@]5(C)C[C@@H](O)[C@H](O)[C@@](C)(CO)[C@@H]5CC[C@]43C)[C@H]12, which luciferase signal [3] is on record?
Answer: Its luciferase signal is 36 AU (inactive).

Question: Which results are given for COc1ccc(-c2nc(N3CCOCC3)c3sc(CN(C)c4ncc(C(=O)NO)cn4)cc3n2)cn1?
Answer: inhibition ([4]; at 0.5 µM): 93% (active) and 88.4% (active); inhibition [4, 19]: 27.1% and 15.8%; inhibition [4, 20]: 91.8% and 93.4%; inhibition [4, 21]: 100% and 102%; inhibition ([5]; at 0.5 µM): 77.2% (inactive) and 40.2% (inactive); inhibition [5, 22]: 83.7% and 62.7%; inhibition [5, 23]: 71.6% and 16.5%; inhibition ([6]; at 0.5 µM): 99.8% (active); inhibition [6, 24]: 99.7%; inhibition [6, 25]: 99.9% and 99.8%; inhibition ([7]; at 0.5 µM): 74.5% (inactive) and 79.8% (inactive); inhibition [7, 26]: 5.77% and 13.7%; inhibition [7, 27]: -4.75% and -1.55%; inhibition ([8]; at 0.5 µM): 82.2% (active) and 85.4% (active); inhibition [8, 20]: 93.9% and 97.3%; inhibition [8, 21]: 110% and 105%; inhibition [9, 28]: 118% and 117%; inhibition ([9]; at 0.5 µM): 79.8% (inactive) and 83.2% (active); inhibition [9, 29]: 127% and 131%; inhibition [10]: 101% (active) and 102% (active); inhibition [10, 30]: 103% and 104%; inhibition [10, 31]: 100% and 101%; inhibition ([11]; at 0.5 µM): 88.6% (active) and 47.7% (inactive); inhibition [11, 32]: 89.3% and 57.8%; inhibition [11, 33]: 88% and 41.7%; inhibition ([11]; single agent, at 0.05 µM): 21.7% and -65.8%; inhibition ([11]; single agent, at 5 µM): 99.3% and 99%

Question: For OCCn1cc(-c2cnc3nnn(Cc4ccc5ncccc5c4)c3n2)cn1, which liver cell % of control [1] is on record?
Answer: The liver cell % of control was 97.5% and 96.9% and 96.4%.

Question: What about the parasite % of control [1] of the same compound?
Answer: Its parasite % of control is 74.3% (inactive) and 94.9% (inactive) and 55.7% (inactive).

Question: With CN1CCc2c(c3ccccc3n2Cc2ccc(C(=O)NO)cc2)C1 as the compound, how does the inhibition ([4]; at 0.5 µM) read?
Answer: Its inhibition is -13.1% (inactive).

Question: And the inhibition [4, 19]?
Answer: The inhibition was -12% and -15.8%.

Question: And the inhibition [4, 20]?
Answer: The inhibition was -23.4% and -23.9%.

Question: And the inhibition [4, 21]?
Answer: The inhibition was -0.081% and -53.5%.

Question: And the inhibition ([5]; at 0.5 µM)?
Answer: Its inhibition is 21.5% (inactive) and -46.3% (inactive).

Question: What about the inhibition [5, 22] of the same compound?
Answer: The inhibition was -14.9% and -43.1%.

Question: And the inhibition [5, 23]?
Answer: Its inhibition is 34.9% and -68.1%.

Question: And the inhibition ([6]; at 0.5 µM)?
Answer: The inhibition was -1.98% (inactive) and 0.91% (inactive).

Question: What about the inhibition [6, 24] of the same compound?
Answer: Its inhibition is -6.31% and -10.4%.

Question: What about the inhibition [6, 25] of the same compound?
Answer: Its inhibition is 1.42% and 11.7%.

Question: What about the inhibition ([7]; at 0.5 µM) of the same compound?
Answer: The inhibition was 1.69% (inactive) and 0.65% (inactive).

Question: What about the inhibition [7, 26] of the same compound?
Answer: The inhibition was -1.11% and -13.8%.

Question: What about the inhibition [7, 27] of the same compound?
Answer: The inhibition was 3.47% and 1.13%.

Question: What about the inhibition ([8]; at 0.5 µM) of the same compound?
Answer: The inhibition was -14.9% (inactive) and -18.4% (inactive).

Question: What about the inhibition [8, 20] of the same compound?
Answer: The inhibition was -17.1% and -16.5%.

Question: What about the inhibition [8, 21] of the same compound?
Answer: The inhibition was -17.1% and 0.035%.

Question: And the inhibition [9, 28]?
Answer: The inhibition was 19.3% and 22.8%.

Question: And the inhibition ([9]; at 0.5 µM)?
Answer: Its inhibition is -0.05% (inactive) and 2.69% (inactive).

Question: What about the inhibition [9, 29] of the same compound?
Answer: Its inhibition is 23.3% and 11.9%.

Question: What about the inhibition [10] of the same compound?
Answer: The inhibition was -0.01% (inactive) and -0.33% (inactive).

Question: What about the inhibition [10, 30] of the same compound?
Answer: The inhibition was 5.22% and 4.02%.

Question: What about the inhibition [10, 31] of the same compound?
Answer: Its inhibition is -7.05% and -4.68%.

Question: What about the inhibition ([11]; at 0.5 µM) of the same compound?
Answer: The inhibition was 17% (inactive) and -23.2% (inactive).

Question: What about the inhibition [11, 32] of the same compound?
Answer: The inhibition was -9.72% and -7.89%.

Question: And the inhibition [11, 33]?
Answer: The inhibition was 29.2% and -33%.

Question: What about the inhibition ([11]; single agent, at 0.05 µM) of the same compound?
Answer: Its inhibition is -10.6% and -2.77%.

Question: What about the inhibition ([11]; single agent, at 5 µM) of the same compound?
Answer: The inhibition was 6.01% and -28.9%.

Question: With CO[C@H]1/C=C/O[C@@]2(C)Oc3c(C)c(O)c4c(O)c(c5c(nc6cc(C)ccn65)c4c3C2=O)NC(=O)/C(C)=C\C=C\[C@H](C)[C@H](O)[C@@H](C)[C@@H](O)[C@@H](C)[C@H](OC(C)=O)[C@@H]1C as the compound, how does the remaining NAD [12] read?
Answer: The remaining NAD was 10 nM (inactive).

Question: What about the luciferase signal [3] of the same compound?
Answer: Its luciferase signal is 32 AU (inactive).

Question: For O=c1c(O)c(-c2cc(O)c(O)c(O)c2)oc2cc(O)cc(O)c12, which period change [13] is on record?
Answer: The period change was -0.075 h (inactive).

Question: What about the survival [14] of the same compound?
Answer: The survival was 2.42 (inactive).

Question: What about the parasite load remaining [15] of the same compound?
Answer: The parasite load remaining was 81.9% (inactive) and 74.4% (inactive).

Question: What about the viability [15] of the same compound?
Answer: Its viability is 106% and 74.8%.

Question: What about the inhibition [16] of the same compound?
Answer: Its inhibition is 8% (inactive).

Question: What about the fluorescence ratio (interference) [17] of the same compound?
Answer: The fluorescence ratio (interference) was 1 (inactive).

Question: What about the outcome [18] of the same compound?
Answer: Its outcome is “inactive”.

Question: And the z-score [2]?
Answer: Its z-score is -1.22 (inactive).
